In all, about 3,000 compounds went through this assay and about 45 (2%) showed an effect of 50% or more. Only a selection was taken, and strong results are over-represented in it overall.
Each compound was assayed on MOLM1 and UCSD/AML1 (averaged) (assay: cell viability relative to DMSO control (POC); higher = less growth inhibition). Settings: 1 µM; 72 h.
Description: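 Primary viability screen in the 3q26 EVI1-high AML cell lines MOLM1 and UCSD/AML1, compounds at 1 uM for 72 h. ATP CellTiter-Glo read-out given as percent viable over DMSO control (POC), averaged over duplicates. This mapping covers the TimTec NDL-3000 natural derivative library, whose compounds are identified by TimTec catalogue codes (ST...).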
`Cc1cccc(NC(=O)CSc2nc3c(=O)[nH]cnc3n2C)c1C` was tested, and the cell viability was 95.1%.
`Cc1ccc(C(=O)N2N=C(c3c(-c4ccccc4)c4cc(Br)ccc4[nH]c3=O)CC2c2ccccc2)cc1` (configuration not stated) gave a cell viability of 100%.
`CCCCCOc1ccc(C2=NOC(=O)/C2=C\c2cc(Cl)ccc2O)cc1` was tested, and the cell viability was 92.3%.
In the case of `COc1ccc(NC(=O)CSc2nc3c(=O)[nH]cnc3n2-c2ccc(C)cc2)c(OC)c1`, the cell viability was 102%.
`NC(=O)CC1CCCCN1` (configuration not stated) gave a cell viability of 126%.
For `CN(C)c1ccc2cc3ccc(=[N+](C)C)cc-3oc2c1`, the cell viability was 3.15%.
`COc1cc(C(=O)N2c3ccccc3CC2C)cc(OC)c1OC` (configuration not stated) was tested, and the cell viability was 91.9%.
Compound `O=C(OCC1CCCN2CCCCC12)c1ccccc1O` (configuration not stated) has a cell viability of 96.9%.
`COc1ccc2c(O)c([N+](=O)[O-])c(=O)oc2c1` gave a cell viability of 105%.
With `CCOC(=O)/C=C1\NC(C)(C)Cc2cc3c(cc21)OCCO3` the cell viability was 89.5%.
Work on `Cc1ccc(-n2c(SCc3cn4ccccc4n3)nc3c(=O)[nH]cnc32)cc1` yielded a cell viability of 98.3%.
For `CCOC(=O)N1CCc2[nH]c3ccc(C)cc3c2C1`, the cell viability was 42.4%.
For `O=C(O)c1ccccc1-c1c2ccc(=O)c(Br)c-2oc2c(Br)c(O)ccc12`, the cell viability was 103%.
Compound `COc1ccccc1CNC(=O)c1cc(OC)c(OC)c(OC)c1` has a cell viability of 100%.
`CCOC(=O)CCc1ccc2c(c1)NC(=O)CC2` was tested, and the cell viability was 91.8%.
With `O=c1cc(C(Cl)(Cl)Cl)oc2ccccc12` the cell viability was 4.98%.
In the case of `O=C1C[C@H](n2nc(-c3ccccc3Br)oc2=S)[C@H]2CO[C@@H]1O2`, the cell viability was 55.5%.
`CCOC(=O)c1ccc2[nH]c(-c3ccccc3)cc(=O)c2c1` showed a cell viability of 7.45%.
With `Cc1ccc2oc(-c3ccc(Cl)cc3)cc(=O)c2c1` the cell viability was 85.9%.
Work on `Cc1cc2c(C(C)C)c(O)c(O)c(/C=N/N3CCN(C)CC3)c2c(O)c1-c1c(C)cc2c(C(C)C)c(O)c(O)c(/C=N/N3CCN(C)CC3)c2c1O` yielded a cell viability of 4.5%.
In the case of `Cc1ccc(-c2cc(=O)c3ccccc3o2)cc1`, the cell viability was 92.3%.
In the case of `COc1cc(C(=O)Nc2ccc(C(=O)c3cccs3)cc2)cc(OC)c1OC`, the cell viability was 99.7%.
`CCOC(=O)N1CCc2[nH]c3ccc(Cl)cc3c2C1` showed a cell viability of 89.6%.
For `O=C(Cn1c(=O)cc(C(=O)N2CCc3ccccc3C2)c2ccccc21)Nc1ccc(Cl)cc1`, the cell viability was 105%.
In the case of `O=C(/C=C/c1ccc2c(c1)OCO2)c1ccc2c(c1)OCCO2`, the cell viability was 104%.
For `O=C(O)c1cccc(Nc2nc(-c3ccc(Cl)cc3)nc3ccccc23)c1`, the cell viability was 90%.
In the case of `COc1ccc(/C=C/C(=O)Oc2ccc(C(C)C)cc2)c(OC)c1`, the cell viability was 101%.
Work on `COc1cc(C(=O)N2CCCc3cccc(OCCNC(C)=O)c32)cc(OC)c1OC` yielded a cell viability of 98.7%.
Work on `CCCCc1ccc(NC(=O)c2cc(OC)c(OC)c(OC)c2)cc1` yielded a cell viability of 49.6%.
`COC(=O)C1=C(C)NC(SCC(=O)c2ccc3c(c2)OCO3)=C(C#N)C1c1cccs1` (configuration not stated) gave a cell viability of 95.7%.
`CC(C)COc1ccc(C(=O)N/C(=C\c2ccccc2)C(=O)NCCNC(=O)/C(=C\c2ccccc2)NC(=O)c2ccc(OCC(C)C)cc2)cc1` gave a cell viability of 103%.
Compound `COC(=O)C1=C(C)NC2=C(C(=O)CC(c3ccc(OC)c(OC)c3)C2)C1c1cc(OC)c(OC)c(OC)c1` (configuration not stated) has a cell viability of 101%.
Compound `COC(=O)c1ccc2c(c1)C(=O)/C(=C/c1ccc(O)c(OC)c1)O2` has a cell viability of 84.6%.
In the case of `Cc1ccc(OCCSc2ncnc3nc[nH]c23)cc1`, the cell viability was 92.7%.
Work on `COC(=O)C1=C(C)NC(SC)=C(C#N)C1c1cc(OC)c(OC)c(OC)c1` (configuration not stated) yielded a cell viability of 18.3%.
`Cc1cc(C)c(NC(=O)Cn2c(=O)cc(C(=O)N3CCc4ccccc4C3)c3ccccc32)c(C)c1` gave a cell viability of 100%.
Work on `O=C(/C=C/c1ccc(Cl)cc1Cl)c1cccc2ccccc12` yielded a cell viability of 95.1%.

Reference: the supplement of paper PMC11150407
